Measured values published in PubChem BioAssay (EPA / NIEHS).
Inconclusive results are not listed. Calls of active or inactive are those of the source. The calls were made as follows: active = hit-call score of the fitted dose curve at least 0.9, where 1 is the maximum; inconclusive = response in the unintended direction; inactive = score below 0.9.

Tests used:
[1] = TOX21_p53_BLA_p2_viability: Viability Assessment in the Tox21 HCT-116 p53 Agonism Beta-lactamase Assay, Phase 2 (AID 2283591);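 also: actives lower the ATP signal meaning cytotoxicity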
How it was run: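 HCT-116 p53-bla cells (4000/well) rested 5 h at 37C, then received compounds in DMSO (217-fold dilution) for 16 h at 37C, 5% CO2. After the CCF4 read, CellTiter-Glo was added; ATP luminescence was read after 30 min at room temperature.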

[2] = molecular target: Cellular tumor antigen p53 (Homo sapiens) (UniProt P04637); test: TOX21_p53_BLA_p2_ratio: Tox21 HCT-116 p53 Agonism Beta-lactamase Assay, Ratio, Phase 2 (AID 2283592)
Chain of Cellular tumor antigen p53 (Homo sapiens) (P04637 whole entry, looked up): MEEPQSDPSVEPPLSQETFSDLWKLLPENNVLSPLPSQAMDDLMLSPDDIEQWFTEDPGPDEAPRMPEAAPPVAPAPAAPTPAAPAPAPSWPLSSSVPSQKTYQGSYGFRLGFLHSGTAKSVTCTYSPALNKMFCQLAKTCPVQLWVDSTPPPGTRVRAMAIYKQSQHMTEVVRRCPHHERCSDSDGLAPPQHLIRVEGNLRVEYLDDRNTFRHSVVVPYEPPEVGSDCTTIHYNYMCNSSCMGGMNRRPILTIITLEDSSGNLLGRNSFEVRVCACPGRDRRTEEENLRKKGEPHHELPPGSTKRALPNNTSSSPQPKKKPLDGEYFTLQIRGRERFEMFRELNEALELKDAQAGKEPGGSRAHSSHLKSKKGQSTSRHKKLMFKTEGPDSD
How it was run: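 An inducible beta-lactamase reporter in HCT116 cells signals p53 pathway activation. After 16 h chemical exposure at 37C, cells load CCF4-AM substrate for 2 h at room temperature; activity is the cleaved/uncleaved emission ratio relative to DMSO.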

[3] = TOX21_p53_BLA_p3_viability: Viability Assessment in the Tox21 HCT-116 p53 Agonism Beta-lactamase Assay, Phase 3 (AID 2283593);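 also: cells exposed to compound for 16 h before reading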
How it was run: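 HCT-116 cells (4000/well) rested 5 h at 37C, then got DMSO compounds by pin tool (217-fold dilution) for 16 h at 37C, 5% CO2. After the bla read, CellTiter-Glo was added and luminescence read at 30 min, room temperature.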

[4] = TOX21_p53_BLA_p5_viability: Viability Assessment in the Tox21 HCT-116 p53 Agonism Beta-lactamase Assay, Phase 5 (AID 2283600)
How it was run: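 Counter-readout for cytotoxicity: ATP-dependent luminescence from CellTiter-Glo, read in the beta-lactamase wells after 30 min at RT, following a 16 h compound exposure at 37C.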

[5] = molecular target: Cellular tumor antigen p53 (Homo sapiens) (UniProt P04637); test: TOX21_p53_BLA_p4_ratio: Tox21 HCT-116 p53 Agonism Beta-lactamase Assay, Ratio, Phase 4 (AID 2283601)
How it was run: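 HCT116 cells carrying an inducible beta-lactamase reporter were plated at 4000 cells/well, rested 5 h, then exposed to compounds in DMSO (217-fold dilution) for 16 h at 37C. CCF4-AM substrate was loaded 2 h at room temperature; 460/530 nm emission ratio scored gain-of-signal versus DMSO.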

[6] = molecular target: Cellular tumor antigen p53 (Homo sapiens) (UniProt P04637); test: TOX21_p53_BLA_p3_ratio: Tox21 HCT-116 p53 Agonism Beta-lactamase Assay, Ratio, Phase 3 (AID 2283596)
How it was run: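 HCT116 p53-bla cells (4000/well) given compound in DMSO (217-fold dilution) after 5 h, incubated 16 h at 37C. CCF4-AM substrate 2 h at room temperature; 460/530 nm emission ratio, gain fitted against DMSO.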

[7] = TOX21_p53_BLA_p4_viability: Viability Assessment in the Tox21 HCT-116 p53 Agonism Beta-lactamase Assay, Phase 4 (AID 2283597);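 also: hits lower the luminescence signal meaning cytotoxicity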
How it was run: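 Compound exposure of HCT116 cells lasts 16 h at 37C, 5% CO2, with DMSO stocks diluted 217-fold. Cellular ATP is then quantified by CellTiter-Glo luminescence after 30 min at room temperature.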

[8] = molecular target: Cellular tumor antigen p53 (Homo sapiens) (UniProt P04637); test: TOX21_p53_BLA_p5_ratio: Tox21 HCT-116 p53 Agonism Beta-lactamase Assay, Ratio, Phase 5 (AID 2283599)
How it was run: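 HCT-116 cells carrying a p53-inducible beta-lactamase reporter were seeded at 4000 cells/well and dosed after 5 h with compound in DMSO (217-fold dilution). After 16 h at 37C, CCF4-AM substrate was added for 2 h, and the 460/530 nm emission ratio was scored as gain-of-signal versus DMSO.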

[9] = ACEA_ER_AUC_viability: ACEA Biosciences xCELLigence Real-Time Cell Analysis on Estrogen Receptor Agonism for Viability (AID 2283782);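 also: continuous compound exposure with impedance area under curve over 80 h; hit means loss of impedance signal meaning reduced cell growth or viability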
How it was run: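 T-47D human breast cells in phenol red-free RPMI1640 with 10% charcoal-stripped FBS were dosed with an 8-point 1:4 dilution series from 100 uM top final concentration, in duplicate. Impedance-based growth was followed for 80 h; AUC analysed versus DMSO.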

Measured: outcome

C=CCCC=C
inactive: [1] | [2] | [3] | [4] | [5]

C/C(=N\O)c1ccc(OCC(=O)N2CCCCC2)cc1
inactive: [1] | [2] | [3] | [4]

Cl[Si](Cl)(c1ccccc1)c1ccccc1
inactive: [1] | [2] | [3] | [4]

O=Cc1ccc(Cl)c(Cl)c1
inactive: [1] | [2] | [6] | [7]

Nc1ccc2cc(S(=O)(=O)O)cc(O)c2c1
inactive: [1] | [2] | [3] | [8] | [5]

COc1ccc(C2C(=O)c3ccccc3C2=O)cc1
inactive: [1] | [2] | [3] | [4] | [5]

CCOc1ccc(O)cc1
inactive: [1] | [2] | [6]

O=C1c2ccccc2S(=O)(=O)N1CCCCN1CCN(c2ncccn2)CC1
inactive: [1] | [2] | [3] | [4]

C[C@]12CC[C@@H]3c4ccc(OS(=O)(=O)O)cc4CC[C@H]3[C@@H]1CCC2=O
inactive: [1] | [2] | [3] | [5]

C1C[C@@H]2[C@H]3CC[C@H](C3)[C@@H]2C1
inactive: [1] | [2] | [3] | [4] | [5]

CCC(=O)c1ccc2c(c1)N(CCCN1CCN(CCO)CC1)c1ccccc1S2
inactive: [1] | [2] | [3] | [4] | [5]

Cc1nc2n(c(=O)c1CCN1CCC(c3noc4cc(F)ccc34)CC1)CCCC2
inactive: [1] | [2] | [6] | [7]

CC(CCC(=O)O)C(=O)O (centres undefined)
inactive: [1] | [2] | [6] | [7] | [8]

CCOC(=O)c1ncn2c1CN(C)C(=O)c1cc(F)ccc1-2
inactive: [1] | [2] | [3] | [4]

CN(C)CCCNCCC#N
inactive: [1] | [2] | [3] | [4] | [5] | [9]

O=C(NC(Cc1cc(=O)[nH]c2ccccc12)C(=O)O)c1ccc(Cl)cc1 (centres undefined)
inactive: [1] | [2] | [6]

CN(C)c1ccc(/C=C/c2ccc([N+](=O)[O-])cc2)cc1
inactive: [1] | [2] | [6] | [7]

CC1(C)CC(OC(=O)CCCCCCCCC(=O)OC2CC(C)(C)NC(C)(C)C2)CC(C)(C)N1
inactive: [1] | [2] | [6] | [7]

OCCCCCCO
inactive: [1] | [2] | [6] | [7] | [8] | [4]

Cc1cccc(C)c1NC(=O)C(C)N (centres undefined)
inactive: [1] | [2] | [6] | [7] | [8]
